Test [1] has as its target Paired box protein Pax-6 (Homo sapiens) (UniProt P26367). Put plainly: ATG_Pax6_CIS: Attagene CIS-FACTORIAL HepG2 Assay for human Paired Box 6 (PAX6) (AID 2282956). Conditions: HepG2 CIS-FACTORIAL PAX6 reporter transcription, RNA readout; actives raise or lower the signal. The method in brief:
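Transient MRTU transfection of HepG2 → compound exposure 24 h → TriZol RNA, oligo(dT) RT → PCR, 6-FAM primer extension, HpaI cut → capillary electrophoresis; activity fitted both directions against DMSO.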

Test [2] is described as follows: ATG_PXRE_CIS: Attagene CIS-FACTORIAL HepG2 Assay for human Pregnane X Receptor Element (PXRE) (AID 2282957). The note with it: HepG2 Attagene CIS-FACTORIAL PXRE reporter, mRNA; actives raise or lower the signal. Put shortly: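 HepG2 cells transiently transfected with cis-regulated multiple reporter transcription units; endogenous factor activity measured as reporter mRNA 24 h after dosing. RT-PCR, fluorescent primer extension, HpaI digestion, capillary electrophoresis; bidirectional fit versus DMSO baseline.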

Test [3] is described as follows: ATG_PPRE_CIS: Attagene CIS-FACTORIAL HepG2 Assay for human Peroxisome Proliferator-activated Response Element (PPRE) (AID 2282958). The note with it: HepG2 PPRE cis-element reporter, Attagene transcription factor profiling; actives raise or lower the signal. The method in brief: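 HepG2 cells are transiently transfected with multiplexed cis-promoter reporter units to report endogenous PPAR activity. After 24 h dosing, reporter mRNA is read by RT-PCR and capillary electrophoresis. Fitting is bidirectional against DMSO.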

The nature of test [4]: ATG_RORE_CIS: Attagene CIS-FACTORIAL HepG2 Assay for human RAR-related Orphan Receptor Element (RORE) (AID 2282959). Conditions: HepG2 Attagene cis-factorial RORE reporter, mRNA; actives raise or lower the signal. The method in brief:
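HepG2 cells carrying transiently transfected cis-regulated reporter units; RORE-driven reporter mRNA quantified 24 h post-dosing by RT-PCR, 6-FAM primer extension, HpaI digestion and capillary electrophoresis. Bidirectional fit versus DMSO.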

Test [5] is described as follows: ATG_Sox_CIS: Attagene CIS-FACTORIAL HepG2 Assay for human SRY-box transcription factor (SOX) (AID 2282960). The note with it: HepG2 Attagene cis-factorial SOX reporter, mRNA; actives raise or lower the signal. The method in brief: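 HepG2 cells transiently transfected with multiple cis-regulated reporter units, then dosed for 24 h. Reporter mRNA quantified by RT-PCR, fluorescent labelling, HpaI digestion and capillary electrophoresis; bidirectional fit versus DMSO.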

For test [6], the target named is Transcription factor Sp1 (Homo sapiens) (UniProt P08047). Put plainly: ATG_Sp1_CIS: Attagene CIS-FACTORIAL HepG2 Assay for human Specificity Protein 1 (Sp1) (AID 2282961). The note with it: HepG2 Sp1 cis-reporter transcription, actives raise or lower the signal. Put shortly:
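HepG2 cells transiently transfected with multiplexed cis-regulated reporter constructs, chemical exposure 24 h. Reporter mRNA quantified by RT-PCR with capillary electrophoresis; bidirectional fit relative to DMSO.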

Test [7] can be described thus: ATG_SREBP_CIS: Attagene CIS-FACTORIAL HepG2 Assay for human Sterol Regulatory Element Binding (SREBP) (AID 2282962). Conditions: HepG2 Attagene cis-factorial SREBP reporter, mRNA; actives raise or lower the signal. The method in brief:
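Transfected HepG2 (cis-regulated reporter library, endogenous TFs) → compound 24 h → total RNA → oligo(dT) RT → reporter-specific PCR → FAM primer extension, HpaI cut → CE fluorescence. Fit bidirectional vs DMSO.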

Test [8] deals with Signal transducer and activator of transcription 3 (Homo sapiens) (UniProt P40763). The test is described as follows: ATG_STAT3_CIS: Attagene CIS-FACTORIAL HepG2 Assay for human Signal Transducer and Activator of Transcription 3 (STAT3) (AID 2282963). Conditions: HepG2, Attagene cis-factorial STAT3 reporter transcription; actives raise or lower the signal. Put shortly:
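Transcript-level reporter assay. HepG2 transient MRTU transfection, 24 h exposure, fluorescence detection after RT-PCR and CE; DMSO baseline.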

The nature of test [9]: ATG_TCF_b_cat_CIS: Attagene CIS-FACTORIAL HepG2 Assay for human T-Cell-Factor with beta-catenin (TCF/b-cat) (AID 2282965). Conditions: HepG2 TCF/beta-catenin cis-reporter transcription, actives raise or lower the signal. Put shortly: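 HepG2 cells transiently transfected with multiple cis-promoter-regulated reporter transcription units, so endogenous transcription factor activity is measured. Reporter mRNA read 24 hours after dosing by RT-PCR, fluorescent labelling and capillary electrophoresis; bidirectional fitting against DMSO.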

Test [10] can be described thus: ATG_TAL_CIS: Attagene CIS-FACTORIAL HepG2 Assay for human TAL Basal Promoter (AID 2282966).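 Note: background control endpoint measuring basal TAL promoter reporter mRNA not a specific factor.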 The note with it: HepG2 Attagene cis-factorial TAL promoter reporter; actives raise or lower the signal. The method in brief:
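HepG2 cells were transiently transfected with promoter-driven multiplexed reporter units and dosed for 24 h. Reporter mRNA was measured by RT-PCR with capillary electrophoresis fluorescence; bidirectional fits used DMSO as baseline, serving as a background control.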

Test [11] is described as follows: ATG_TGFb_CIS: Attagene CIS-FACTORIAL HepG2 Assay for human Transforming Growth Factor (TGF) (AID 2282967). The note with it: HepG2 Attagene CIS TGFb reporter, mRNA transcription; actives raise or lower the signal. The method in brief:
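HepG2 cells transiently transfected with cis-promoter-driven multiple reporter units measure endogenous TF activity; reporter mRNA quantified at 24 h by RT-PCR, FAM labeling, HpaI digestion and capillary electrophoresis. Bidirectional fit vs DMSO.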

Test [12] can be described thus: ATG_VDRE_CIS: Attagene CIS-FACTORIAL HepG2 Assay for human Vitamin D Receptor Element (VDRE) (AID 2282968). The note with it: HepG2 VDRE cis-reporter transcription, actives raise or lower the signal. The method in brief: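 RT-PCR/CE readout of reporter mRNA; HepG2, transient transfection, 24 h dosing; DMSO baseline; bidirectional analysis.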
For test [13], the target named is Estrogen receptor (Homo sapiens) (UniProt P03372). Put plainly: ATG_ERa_TRANS: Attagene TRANS-FACTORIAL HepG2 Assay for human Estrogen Receptor alpha (ERa) (AID 2282970; active = hit-call score of the fitted dose curve at least 0.9, where 1 is the maximum). The note with it: HepG2 Attagene TRANS ERa GAL4 reporter, mRNA. The method in brief:
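HepG2 cells transiently transfected with multiplexed GAL4-UAS reporter units; ERa activity read via exogenous chimeric NR-Gal4 protein. After 24 hour compound exposure, reporter mRNA measured by RT-PCR with 6-FAM labelling and capillary electrophoresis; gain-of-signal fitted relative to DMSO.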

Test [14] has as its target Steroid hormone receptor ERR1 (Homo sapiens) (UniProt P11474). The test is described as follows: ATG_ERRa_TRANS: Attagene TRANS-FACTORIAL HepG2 Assay for human Estrogen-Related Receptor alpha (ERRa) (AID 2282971; active = hit-call score of the fitted dose curve at least 0.9, where 1 is the maximum). The note with it: HepG2 Attagene TRANS reporter, ERRa transactivation. Put shortly:
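HepG2 cells transiently transfected with multiplexed GAL4-UAS reporter units reading chimeric ERRa-Gal4 activity; 24 h compound exposure. Reporter mRNA measured by RT-PCR, 6-FAM labelling, HpaI digest and capillary electrophoresis; gain of signal fitted versus DMSO baseline.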

In test [15] the target is X-box-binding protein 1 (Homo sapiens) (UniProt P17861). Put plainly: ATG_Xbp1_CIS: Attagene CIS-FACTORIAL HepG2 Assay for human X-box Binding Protein 1 (XBP1) (AID 2282972). The note with it: HepG2 XBP1 cis-element reporter, Attagene multiplex; actives raise or lower the signal. Put shortly:
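HepG2, transient MRTU transfection (cis-promoter driven), 24 h compound exposure. Total RNA → oligo(dT) RT → PCR → 6-FAM labeling → HpaI cut → CE. Bidirectional fit vs DMSO.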

For test [16], the target named is Estrogen-related receptor gamma (Homo sapiens) (UniProt P62508). The test is described as follows: ATG_ERRg_TRANS: Attagene TRANS-FACTORIAL HepG2 Assay for human Estrogen-Related Receptor gamma (ERRg) (AID 2282977; active = hit-call score of the fitted dose curve at least 0.9, where 1 is the maximum;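 note: hits increase reporter signal over DMSO so potencies reflect activators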). Conditions: HepG2 Attagene TRANS reporter, ERRg transactivation. The method in brief:
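HepG2 cells transiently transfected with multiplexed GAL4-UAS reporter units driven by chimeric NR-Gal4 proteins; 24 h exposure. Reporter mRNA quantified by RT-PCR, fluorescent labelling, HpaI digestion and capillary electrophoresis; gain of signal vs DMSO.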

Test [17] is described as follows: ATG_TA_CIS: Attagene CIS-FACTORIAL HepG2 Assay for human TA Basal Promoter (AID 2282964). Conditions: HepG2 Attagene CIS-factorial TA basal promoter reporter; actives raise or lower the signal. The method in brief: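 HepG2 cells transiently transfected with multiple reporter units under cis promoter elements, reporting endogenous transcription factor activity; this endpoint tracks the TA basal promoter as background control. Reporter mRNA after 24 h dosing measured by RT-PCR/capillary electrophoresis; bidirectional fits versus DMSO.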

The target in test [18] is Nuclear receptor subfamily 1 group I member 3 (Homo sapiens) (UniProt Q14994). The test is described as follows: ATG_CAR_TRANS: Attagene TRANS-FACTORIAL HepG2 Assay for human Constitutive Androstane Receptor (CAR) (AID 2282969; active = hit-call score of the fitted dose curve at least 0.9, where 1 is the maximum;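 note: activators raise reporter mRNA above DMSO so AC50 marks induction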). The note with it: HepG2 Attagene TRANS-FACTORIAL CAR reporter. Put shortly: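 HepG2 cells transiently transfected with multiplexed GAL4-UAS reporter units expressing chimeric NR-Gal4 proteins; compound exposure 24 h. Reporter mRNA measured by RT-PCR, 6-FAM labelling, HpaI digestion and capillary electrophoresis; gain-of-signal fitted against DMSO baseline.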

Test [19] in a line: ATG_M_19_TRANS: Attagene TRANS-FACTORIAL HepG2 Assay for M19 Transcription Factor (Internal Marker) (AID 2282974; active = hit-call score of the fitted dose curve at least 0.9, where 1 is the maximum). The note with it: HepG2 Attagene TRANS-FACTORIAL M19 internal marker reporter. The method in brief:
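HepG2 transiently transfected with GAL4-UAS multiplex reporter constructs, exposed 24 h; reporter RNA quantified by RT-PCR, 6-FAM labeling, HpaI digestion and capillary electrophoresis; internal background marker fitted upward versus DMSO.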

Test [20] is described as follows: ATG_GAL4_TRANS: Attagene TRANS-FACTORIAL HepG2 Assay for GAL4 (Internal Marker) (AID 2282976; active = hit-call score of the fitted dose curve at least 0.9, where 1 is the maximum). The note with it: HepG2 Attagene TRANS GAL4 internal marker reporter. Put shortly:
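HepG2 cells transiently transfected with multiplexed GAL4-UAS reporter constructs were dosed for 24 h. Reporter mRNA was measured by RT-PCR, 6-FAM primer extension, HpaI digestion and capillary electrophoresis, and gain of signal was fitted relative to DMSO.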

Structures are written as SMILES. Inconclusive results are not listed. Activity calls are given as the source filed them. Rule for the calls, unless noted: active = hit-call score of the fitted dose curve at least 0.9, where 1 is the maximum; inactive = score below 0.9.

Experimental findings from PubChem BioAssay (EPA / NIEHS) are described below.

Chain of Paired box protein Pax-6 (Homo sapiens) (P26367 whole entry, looked up): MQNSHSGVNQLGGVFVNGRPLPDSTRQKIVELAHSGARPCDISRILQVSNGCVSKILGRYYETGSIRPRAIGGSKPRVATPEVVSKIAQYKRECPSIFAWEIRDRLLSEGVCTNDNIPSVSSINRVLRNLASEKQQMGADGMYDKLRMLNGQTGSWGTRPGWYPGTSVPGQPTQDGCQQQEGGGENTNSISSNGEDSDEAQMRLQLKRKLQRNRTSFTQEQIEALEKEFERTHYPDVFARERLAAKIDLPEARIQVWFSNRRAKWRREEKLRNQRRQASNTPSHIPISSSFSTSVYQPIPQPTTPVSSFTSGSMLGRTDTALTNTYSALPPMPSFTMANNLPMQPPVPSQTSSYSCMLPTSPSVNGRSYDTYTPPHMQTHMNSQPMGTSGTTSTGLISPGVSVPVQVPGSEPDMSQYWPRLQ
Chain of Nuclear receptor subfamily 1 group I member 3 (Homo sapiens) (Q14994 whole entry, looked up, the tested form may be a part): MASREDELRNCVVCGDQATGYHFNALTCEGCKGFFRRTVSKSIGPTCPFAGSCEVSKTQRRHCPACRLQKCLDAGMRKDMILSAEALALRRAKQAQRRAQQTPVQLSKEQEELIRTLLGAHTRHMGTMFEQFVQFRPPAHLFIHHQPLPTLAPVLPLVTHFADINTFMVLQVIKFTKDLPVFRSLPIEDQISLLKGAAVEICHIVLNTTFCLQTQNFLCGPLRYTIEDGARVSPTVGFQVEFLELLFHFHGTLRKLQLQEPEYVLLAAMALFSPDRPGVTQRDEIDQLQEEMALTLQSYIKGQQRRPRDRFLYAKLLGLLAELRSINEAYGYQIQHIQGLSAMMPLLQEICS
Chain of Estrogen-related receptor gamma (Homo sapiens) (P62508 whole entry, looked up, the tested form may be a part): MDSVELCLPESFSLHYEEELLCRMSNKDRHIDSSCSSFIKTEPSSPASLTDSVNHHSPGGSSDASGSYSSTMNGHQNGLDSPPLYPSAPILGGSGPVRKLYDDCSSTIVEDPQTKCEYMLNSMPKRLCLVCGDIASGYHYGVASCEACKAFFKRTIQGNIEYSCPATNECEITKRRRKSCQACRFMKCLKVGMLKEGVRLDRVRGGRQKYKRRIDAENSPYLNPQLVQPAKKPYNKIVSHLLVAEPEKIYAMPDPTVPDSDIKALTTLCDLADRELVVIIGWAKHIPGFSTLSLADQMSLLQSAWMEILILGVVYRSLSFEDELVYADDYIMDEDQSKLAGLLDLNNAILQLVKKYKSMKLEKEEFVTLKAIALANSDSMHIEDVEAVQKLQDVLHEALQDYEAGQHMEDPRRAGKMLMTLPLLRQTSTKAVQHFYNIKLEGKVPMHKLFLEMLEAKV
Chain of Estrogen receptor (Homo sapiens) (P03372 whole entry, looked up, the tested form may be a part): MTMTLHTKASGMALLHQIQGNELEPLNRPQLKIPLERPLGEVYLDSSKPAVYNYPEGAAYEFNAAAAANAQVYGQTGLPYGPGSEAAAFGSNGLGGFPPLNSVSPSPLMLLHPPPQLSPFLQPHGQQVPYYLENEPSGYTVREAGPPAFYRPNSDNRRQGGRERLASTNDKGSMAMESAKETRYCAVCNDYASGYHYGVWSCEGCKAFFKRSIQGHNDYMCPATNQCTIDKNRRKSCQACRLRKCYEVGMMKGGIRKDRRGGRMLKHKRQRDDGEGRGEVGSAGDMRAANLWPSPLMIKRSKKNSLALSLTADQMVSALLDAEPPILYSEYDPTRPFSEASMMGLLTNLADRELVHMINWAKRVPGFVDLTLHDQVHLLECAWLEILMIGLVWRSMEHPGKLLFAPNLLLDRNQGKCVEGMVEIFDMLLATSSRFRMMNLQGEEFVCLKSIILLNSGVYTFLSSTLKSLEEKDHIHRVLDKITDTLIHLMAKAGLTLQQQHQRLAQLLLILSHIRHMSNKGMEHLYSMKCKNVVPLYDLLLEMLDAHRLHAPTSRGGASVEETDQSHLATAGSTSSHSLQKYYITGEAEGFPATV
Chain of X-box-binding protein 1 (Homo sapiens) (P17861 whole entry, looked up): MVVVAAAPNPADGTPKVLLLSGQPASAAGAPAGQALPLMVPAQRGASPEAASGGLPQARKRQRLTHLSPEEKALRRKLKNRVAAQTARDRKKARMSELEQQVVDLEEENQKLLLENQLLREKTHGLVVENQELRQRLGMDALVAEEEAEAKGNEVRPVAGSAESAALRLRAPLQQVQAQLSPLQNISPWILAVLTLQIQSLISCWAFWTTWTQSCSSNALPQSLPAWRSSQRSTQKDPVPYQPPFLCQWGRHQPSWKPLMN
Chain of Signal transducer and activator of transcription 3 (Homo sapiens) (P40763 whole entry, looked up): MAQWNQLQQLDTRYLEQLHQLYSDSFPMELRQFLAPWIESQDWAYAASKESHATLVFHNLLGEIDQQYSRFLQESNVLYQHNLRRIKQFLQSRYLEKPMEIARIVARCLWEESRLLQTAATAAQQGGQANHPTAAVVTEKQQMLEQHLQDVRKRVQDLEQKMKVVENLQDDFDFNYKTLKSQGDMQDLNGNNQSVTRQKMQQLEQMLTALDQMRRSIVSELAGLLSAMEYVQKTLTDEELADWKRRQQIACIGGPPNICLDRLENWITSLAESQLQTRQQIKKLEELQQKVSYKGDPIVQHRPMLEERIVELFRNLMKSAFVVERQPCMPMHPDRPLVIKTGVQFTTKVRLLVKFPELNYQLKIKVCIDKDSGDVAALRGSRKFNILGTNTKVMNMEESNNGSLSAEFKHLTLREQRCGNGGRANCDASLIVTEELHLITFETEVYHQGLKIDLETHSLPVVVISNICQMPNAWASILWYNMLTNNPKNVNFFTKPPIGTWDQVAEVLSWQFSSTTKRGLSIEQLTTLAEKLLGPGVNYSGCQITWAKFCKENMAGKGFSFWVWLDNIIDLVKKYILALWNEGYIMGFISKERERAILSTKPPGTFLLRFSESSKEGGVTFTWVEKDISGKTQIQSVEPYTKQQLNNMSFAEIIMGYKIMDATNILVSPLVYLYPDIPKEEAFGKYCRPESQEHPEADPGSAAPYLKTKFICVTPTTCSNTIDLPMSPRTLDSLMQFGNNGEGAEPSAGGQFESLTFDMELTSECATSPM
Chain of Transcription factor Sp1 (Homo sapiens) (P08047 whole entry, looked up): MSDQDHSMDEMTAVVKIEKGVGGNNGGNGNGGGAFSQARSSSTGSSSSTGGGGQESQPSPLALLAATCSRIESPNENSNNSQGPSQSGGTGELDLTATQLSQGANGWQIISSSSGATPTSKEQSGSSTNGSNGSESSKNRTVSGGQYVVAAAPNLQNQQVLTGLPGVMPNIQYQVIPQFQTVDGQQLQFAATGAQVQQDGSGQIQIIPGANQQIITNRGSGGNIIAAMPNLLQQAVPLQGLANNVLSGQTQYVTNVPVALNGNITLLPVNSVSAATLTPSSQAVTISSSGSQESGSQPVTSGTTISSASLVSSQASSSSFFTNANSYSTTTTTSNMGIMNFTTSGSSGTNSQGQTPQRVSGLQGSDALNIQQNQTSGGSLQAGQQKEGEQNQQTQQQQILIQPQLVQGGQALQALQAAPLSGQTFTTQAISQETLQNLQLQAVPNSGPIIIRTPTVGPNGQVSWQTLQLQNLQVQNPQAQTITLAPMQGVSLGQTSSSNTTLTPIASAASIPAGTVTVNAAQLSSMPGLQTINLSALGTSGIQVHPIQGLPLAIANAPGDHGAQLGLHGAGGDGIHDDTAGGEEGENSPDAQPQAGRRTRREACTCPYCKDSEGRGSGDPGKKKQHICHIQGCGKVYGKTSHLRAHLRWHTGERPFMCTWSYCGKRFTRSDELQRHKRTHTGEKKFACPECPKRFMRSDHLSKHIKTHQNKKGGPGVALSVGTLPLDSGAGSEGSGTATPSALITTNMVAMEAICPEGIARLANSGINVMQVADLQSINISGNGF
Chain of Steroid hormone receptor ERR1 (Homo sapiens) (P11474 whole entry, looked up, the tested form may be a part): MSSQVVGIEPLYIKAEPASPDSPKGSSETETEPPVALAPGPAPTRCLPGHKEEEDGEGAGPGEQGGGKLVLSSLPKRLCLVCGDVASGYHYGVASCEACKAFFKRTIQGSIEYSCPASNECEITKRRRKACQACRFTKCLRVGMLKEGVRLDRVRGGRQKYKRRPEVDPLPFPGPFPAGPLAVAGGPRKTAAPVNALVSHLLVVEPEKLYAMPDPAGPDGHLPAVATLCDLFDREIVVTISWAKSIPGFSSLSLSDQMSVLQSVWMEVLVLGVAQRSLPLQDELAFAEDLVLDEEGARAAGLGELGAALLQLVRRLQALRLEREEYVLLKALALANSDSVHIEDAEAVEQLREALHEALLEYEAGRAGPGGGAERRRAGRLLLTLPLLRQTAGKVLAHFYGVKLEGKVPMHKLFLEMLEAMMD

In the case of `CC(C)(N)CO`, the compound was classed as inactive in test [1], in test [2], in [3], in test [4], in test [5] and in [6]. For the same compound, the compound was classed as inactive in test [7], in [8], in [9], in [10], in test [11] and in [12]. For the same compound, the result in [13], in test [14], in test [15] and in test [16] was inactive.

Regarding `NNc1nc(-c2ccc(N)cc2)cs1`, the outcome in [1], in test [2], in test [3], in test [4], in [6] and in test [7] was inactive. In addition, the compound was classed as inactive in test [8], in test [17], in test [9], in test [10], in test [11] and in [18]. Moreover, the compound was classed as inactive in test [13], in test [15], in [19] and in test [16].

Consider `[Ca+2]`, for which the call in [1], in [2], in [3], in [4], in [5] and in [7] was inactive. Also, the call in [8], in [17], in test [9], in test [10], in test [11] and in [12] was inactive. For the same compound, the compound was called inactive in test [15] and in test [20].

For `CCCCCCCCCCCCN(CCCCCCCCCCCC)CCCCCCCCCCCC`, the compound was classed as inactive in test [1], in [2], in [3], in test [5], in [6] and in test [7]. For the same compound, the result in test [8], in test [17], in [9], in [10], in test [11] and in test [12] was inactive. Further, the compound was called inactive in test [18] and in test [15].

Broadly, the AC50 is the concentration giving half of the maximal activity seen. For the compound `Cc1ccc2ccccc2n1`, the compound was called inactive in [1], in test [3], in test [4], in test [5], in test [8] and in test [17]. Also, the call in [9], in test [10], in test [11], in test [12], in test [15] and in test [19] was inactive. The call in [20] was inactive. For the same compound, the AC50 in [2] is 58.9 µM (active).

Take `CCc1c(C)cc(N)c(CC)c1N`: the compound was called inactive in test [1], in [3], in test [4], in test [6], in [7] and in test [8]. In addition, the compound was called inactive in test [17], in [9], in [10], in [11], in [12] and in [18]. Further, the outcome in test [13], in [14], in test [15], in test [19] and in test [16] was inactive. The AC50 in test [2] was 64.5 µM (active).

Regarding `Cc1ccc(S)cc1`, the call in test [1], in test [2], in test [3], in test [4], in test [7] and in [8] was inactive. The result in test [17], in [10] and in test [19] was inactive. The AC50 is 24.4 µM (active) in [9] and 25.4 µM (active) in [13].
